The values that follow come from publication PMC5540273 (PLoS ONE, 2017).

Among the test systems are TRPM6; TSSK1B; TSSK3; TTK; TXK; TYRO3; ULK1; ULK2.
Common to all, as to conditions: concentration: 1 μM, replicates: in singlicate; n = 1
Assay [1] has as its system TYK2(JH1domain-catalytic).
For assay [2], the system named is TYK2(JH2domain-pseudokinase).
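Note: KINOMEscan kinase panel screen.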

For the compound `COc1cccc(C2=C(Nc3cccc(C(=O)O)c3)C(=O)NC2=O)c1` [SB-390770], the “%Inh” value in the assay with TRPM6 turned out to be 15%; in the assay with TSSK1B, 23%; in the assay on TSSK3 it was 15%; in the assay on TTK it was 0%; in the assay on TXK, 48%; in assay [1], 19%. Moreover, the “%Inh” value in assay [2] is 0%; in the assay with TYRO3, 0%; in the assay with ULK1, 26%; in the assay on ULK2, 6%.

In the case of `CCC(=O)c1c(-c2ccccc2)c2cc(Cl)ccc2c(=O)n1Cc1cc(S(C)(=O)=O)n(CCC(C)(C)O)n1`, the “%Inh” value is 18% in the assay with TRPM6; 0% in the assay with TSSK1B; 1% in the assay with TSSK3; 4% with TTK; 18% in the assay with TXK; 0% in assay [1]. For the same compound, the “%Inh” value in assay [2] came out at 6%; in the assay with TYRO3 it was 0%; with ULK1, 0%; with ULK2, 7%.

As to `Cc1ccc(-c2ccc3c(ccc4sc5c(c43)NC[C@@H](C)N=C5N(C)C)n2)cn1`, the “%Inh” value (in the assay with TRPM6; with TSSK1B; in the assay with TSSK3; in the assay on TTK; in the assay with TXK; in assay [1]) was 0% each time. Also, the “%Inh” value (in [2]; in the assay on TYRO3; in the assay with ULK1; in the assay with ULK2) was 0% each time.

As for `CCS(=O)c1ccc(-c2coc3ccc(-c4nnc(C)o4)cc23)cc1` (stereo not drawn), the “%Inh” value is listed as 0% with TRPM6; 0% with TSSK1B; 0% with TSSK3; 14% in the assay on TTK; 0% in the assay on TXK; 21% in [1]. Further, the “%Inh” value is 11% in assay [2], 0% in the assay with TYRO3, 0% in the assay on ULK1 and 4% with ULK2.

For the compound `COc1cc(Nc2nccc(N3CCC(NC(=O)C(C)c4ccc(Cl)cc4)C3)n2)cc(OC)c1OC` (stereo not drawn) [GSK1379757], the “%Inh” value came to 0% in the assay on TRPM6; 0% in the assay with TSSK1B; 19% in the assay with TSSK3; 0% in the assay on TTK; 0% in the assay on TXK; 38% in assay [1]. Moreover, the “%Inh” value in assay [2] was found to be 31%; in the assay with TYRO3, 0%; with ULK1, 0%; in the assay with ULK2, 0%.

With `Cc1nnc(-c2ccc(C)c(-c3ccc(C(=O)O)cc3)c2)o1` [GW608005], the “%Inh” value is listed as 1% in the assay on TRPM6; 10% in the assay on TSSK1B; 0% in the assay with TSSK3; 12% with TTK; 0% in the assay with TXK; 15% in assay [1]. For the same compound, the “%Inh” value in [2] is on record as 8%; with TYRO3, 0%; with ULK1, 8%; with ULK2, 0%.

Consider `COc1ccc(Nc2nccc(N3CCC(NS(=O)(=O)c4ccc(NC(C)=O)cc4)C3)n2)cc1` (stereo not drawn) [GSK1379729], for which the “%Inh” value in the assay on TRPM6 is reported as 0%; in the assay with TSSK1B, 0%; with TSSK3, 21%; in the assay on TTK, 7%; in the assay with TXK, 35%; in assay [1], 93.8%. In addition, the “%Inh” value in assay [2] was determined as 0%; in the assay on TYRO3, 23%; in the assay with ULK1, 26%; in the assay with ULK2, 0%.

For the compound `CCn1c(-c2nonc2N)nc2ccccc21` [SB-693162/GW549034], the “%Inh” value in the assay on TRPM6 is listed as 0%; in the assay with TSSK1B, 0%; in the assay on TSSK3, 0%; in the assay with TTK it was 29%; with TXK, 12%; in assay [1] it was 0%. Moreover, the “%Inh” value in assay [2] turned out to be 25%; with TYRO3 it was 0%; with ULK1, 40%; with ULK2, 31%.

Take `O=C(Nc1n[nH]c2nc(-c3ccccc3)c(Cl)cc12)C1CC1` [SB-734909]: the “%Inh” value was 29% in the assay on TRPM6; 0% with TSSK1B; 0% in the assay on TSSK3; 0% with TTK; 4% in the assay with TXK; 25% in assay [1]. Further, the “%Inh” value was 16% in assay [2], 0% with TYRO3, 22% with ULK1 and 20% in the assay on ULK2.
